PubChem BioAssay AID488969 (Vanderbilt High Throughput Screening Facility, 2010)
The full ranking holds about 110,000 compounds; the median of “z-score” is about -0.1, and the highest 2% start at about 2. The list comes from a sample in which the highest values are over-represented; it also holds similar structures and randomly drawn compounds. The source made the active and inactive calls.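 The calls were made as follows: active = z-score in the third read window above 3 or below -3; inactive = the rest.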

These compounds were tested against Metabotropic glutamate receptor 8 (Rattus norvegicus) (UniProt P70579) (assay: mGluR8 Gi/Go-coupled signaling modulation – cell-based, rat, thallium flux, HTS, primary screen (AID 488969)). Conditions: HEK293 rat mGluR8, GIRK (G protein-gated inwardly rectifying potassium channel) thallium flux, FluoZin2; at 10 µM; stronger effect = higher value; submaximal glutamate (EC20) added with thallium.
Metabotropic glutamate receptor 8 (Rattus norvegicus), sequence (P70579 whole entry, looked up): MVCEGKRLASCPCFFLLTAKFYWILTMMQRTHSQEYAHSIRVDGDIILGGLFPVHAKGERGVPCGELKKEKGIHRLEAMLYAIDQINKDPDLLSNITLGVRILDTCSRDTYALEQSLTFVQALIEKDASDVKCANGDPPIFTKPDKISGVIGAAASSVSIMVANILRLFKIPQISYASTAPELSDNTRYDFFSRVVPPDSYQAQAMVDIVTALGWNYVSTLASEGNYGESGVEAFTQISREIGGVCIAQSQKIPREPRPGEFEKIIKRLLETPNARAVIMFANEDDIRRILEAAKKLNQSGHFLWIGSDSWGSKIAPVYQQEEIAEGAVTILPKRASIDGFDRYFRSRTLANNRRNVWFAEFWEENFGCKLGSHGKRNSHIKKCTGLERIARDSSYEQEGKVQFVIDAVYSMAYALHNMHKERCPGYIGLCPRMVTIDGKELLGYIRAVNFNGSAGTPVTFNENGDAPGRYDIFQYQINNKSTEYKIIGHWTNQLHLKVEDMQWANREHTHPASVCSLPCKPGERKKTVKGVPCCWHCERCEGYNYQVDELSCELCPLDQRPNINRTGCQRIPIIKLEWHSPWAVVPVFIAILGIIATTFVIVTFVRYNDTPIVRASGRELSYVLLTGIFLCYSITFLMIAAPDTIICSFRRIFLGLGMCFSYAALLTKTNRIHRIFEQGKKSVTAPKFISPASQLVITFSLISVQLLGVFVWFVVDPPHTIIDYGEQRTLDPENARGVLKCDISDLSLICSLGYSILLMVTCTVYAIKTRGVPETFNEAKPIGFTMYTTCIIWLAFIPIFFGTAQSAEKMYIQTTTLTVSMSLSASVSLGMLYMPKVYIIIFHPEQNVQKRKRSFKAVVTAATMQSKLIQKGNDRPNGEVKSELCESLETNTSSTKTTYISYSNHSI
COc1ccc(Nc2nc(N3CCCC3)nc(N3CCCC3)n2)c(OC)c1 gave a z-score of 0.55. Compound CC1(C)N=C(N)NC(Nc2ccc(Br)cc2)=N1 has a z-score of -0.00115. In the case of COc1ccccc1/C=C/C(=O)NC(=S)Nc1ccc(S(=O)(=O)N(C)c2ccccc2)cc1, the z-score is reported as 0.119. CCCCNC(=S)N(C)/N=C/c1ccc(OCC(=O)Nc2c(C)cc(C)cc2C)c(OC)c1 was tested, and the z-score was 0.00502. In the case of CSc1ccccc1NC(=O)COc1ccc(Cl)cc1Cl, the z-score is reported as -0.15. In the case of COc1ccccc1/C=C/C=N\N1CCN(Cc2ccccc2Cl)CC1, the z-score is reported as 5.52 (active). Work on O=C(NNC(=S)NC(=O)c1cccnc1)c1ccc(Cl)cc1 yielded a z-score of 0.171. In the case of COC(=O)c1cc2c(s1)-c1ccccc1OC2, the z-score is reported as -0.0119. Compound CSC1=NSC2=NC(=O)/C(=C/c3coc4ccc(O)cc4c3=O)C(=N)N12 has a z-score of -0.47. O=[N+]([O-])c1cccc(/C=C/c2nc(C=Nc3ccc4ccccc4c3)c(O)o2)c1 showed a z-score of -0.0456. COc1cc(/C=N/NC(=O)CCn2nnc3ccccc32)ccc1O showed a z-score of -0.659. Work on O=S(=O)(N/N=C/c1ccc(OC2CSC2)cc1)c1ccccc1 yielded a z-score of -0.00217. For O=C(N/N=C/C=C/c1ccc2c(c1)OCO2)c1ccc([N+](=O)[O-])cc1, the z-score was 0.0517. Compound CCC(c1nnnn1Cc1ccccc1)N(Cc1ccco1)Cc1cc2cc(OC)ccc2[nH]c1=O (stereo not given) has a z-score of -0.0441. Work on CCN1C(=O)CC(N2CCC(Nc3ccc(OC)cc3)CC2)C1=O (stereo not given) yielded a z-score of 0.0918. O=C(Nc1ccccc1)C1=C(O)CC(c2ccc(Cl)cc2)N2CCN=C12 (stereo not given) gave a z-score of -0.724. COc1ccc(NC(=O)Nc2ccc(C)cc2OC(F)F)cc1OC was tested, and the z-score was -0.0436. In the case of COc1ccc(C2/C(=C(/O)c3ccccc3)C(=O)C(=O)N2CCO)cc1 (stereo not given), the z-score is reported as -0.0153. O=C(NCc1cccs1)c1cnn2cccnc12 was tested, and the z-score was 0.267. In the case of COc1ccc(NC(=O)CCNC(=O)Cn2cnc3ccccc3c2=O)c(OC)c1, the z-score is reported as -0.512. Cc1ccc2nc(-c3ccc(NC(=S)NC(=O)C(C)C)cc3)sc2c1 showed a z-score of -0.127. In the case of Cc1c(C(=O)NCc2cccnc2)oc2ccc(S(=O)(=O)N3CCCCC3)cc12, the z-score is reported as 1.3. Work on CCOC(=O)Cc1csc(NC(=S)NC(=O)CC(C)C)n1 yielded a z-score of 1.27. COc1nc(-c2ccccc2)ccc1-c1noc(-c2ccccc2F)n1 gave a z-score of 0.0977. With CCOC(=O)c1oc2ccc(S(=O)(=O)n3nc(-c4ccc(Cl)cc4)cc3N)cc2c1C the z-score was -0.324. CCCOc1ccc(C(=O)NC(=S)Nc2nc(C)c(C(=O)N(C)C)s2)cc1 gave a z-score of 0.54. O=C(O)C1CC=CCC1C(=O)Nc1cc(Cl)ccc1Cl (stereo not given) showed a z-score of -0.205. Cc1cc(Cl)c(S(=O)(=O)Nc2ccc(Cl)cn2)cc1OCC(N)=O showed a z-score of 0.203. In the case of Cc1cc(C)c(C)c(OCCCn2ccnc2)c1, the z-score is reported as -0.369. For c1cn(CC2(Cn3ccnc3)COC2)cn1, the z-score was 3.15 (active). C=CCn1c(SCN2C(=O)c3ccccc3C2=O)nc2ccc(Cl)cc2c1=O was tested, and the z-score was 12.6 (active). Compound COc1ccc2c(c1)c(=O)oc1cc(OCC(=O)NC3CCCCC3)ccc12 has a z-score of 0.0339. COc1ccc2nc(N3C(=O)/C(=C/c4ccc(Cl)cc4)NC3=S)sc2c1 was tested, and the z-score was 6.84 (active). With Cc1ccc(C(=O)CC(=O)COc2ccc(Cl)cc2C)cc1 the z-score was 5.45 (active). Cn1c(=O)oc2cc(S(=O)(=O)NCCN3CCN(c4ccccc4F)CC3)ccc21 gave a z-score of -0.14. Compound COC(=O)CSc1nc2ccccc2o1 has a z-score of -0.541. Clc1cccc(/C=N/Nc2nc(Cl)nc3ccccc23)c1 gave a z-score of -0.0962. With CCN1C(=O)CC(N2CCN(c3ccc(C(=O)c4ccccc4)cc3)CC2)C1=O (stereo not given) the z-score was -0.153. Cc1cc(C(=O)CSc2nnc(-c3ccccc3)n2C)c(C)n1C was tested, and the z-score was -0.546. COc1cc(-n2c(C)nc3cc(C(=O)N4CCOCC4)ccc32)cc(OC)c1OC gave a z-score of -0.458. In the case of Cc1cc(NC(=O)CSc2nc3ccccc3c(=O)n2Cc2ccccc2)no1, the z-score is reported as 4.05 (active). Cc1cc(-c2n[nH]c(=S)n2/N=C/c2ccc(C)s2)n[nH]1 showed a z-score of -0.0648. COC(=O)c1ccccc1NC(=S)N(Cc1ccc2c(c1)OCO2)Cc1cc2cc(C)ccc2[nH]c1=O gave a z-score of 2.03. O=C(NC1CCc2ccccc21)C1CCN(S(=O)(=O)c2ccc(Cl)cc2)CC1 (stereo not given) was tested, and the z-score was 2.31. Cc1cccc(NC(=S)N/N=C2/CCCCc3ccccc32)c1 gave a z-score of 0.797. With CC(c1ccccc1)N1C(=O)c2ccc(C(=O)NCc3ccco3)cc2C1=O (stereo not given) the z-score was -0.54. Compound Cc1cc(N2CCCCC2)nc2ccc(NC(=O)c3ccc(Br)o3)cc12 has a z-score of -1.58. Compound O=C(Nc1ccc(N2CCCCC2)c(Cl)c1)c1ccc2c(c1)OCCO2 has a z-score of -0.282. Cc1cc(NC(=O)CSc2nnc(-c3cccnc3)n2N)no1 showed a z-score of -0.404. With O=C(CSc1nnc(-c2cccc(Cl)c2)o1)Nc1ccc2c(c1)OCCO2 the z-score was -0.0175. With COc1cc(C=O)c(Br)cc1OCc1ccc(C)cc1 the z-score was -0.101. CC(=O)Nc1ccccc1OCC(=O)c1ccc2c(c1)OCO2 gave a z-score of 2.07. In the case of CCOC(=O)C(CC)n1cnc2c(nnn2-c2ccc(OC)cc2)c1=O (stereo not given), the z-score is reported as 4.43 (active). Work on CCOc1ccc(N2C(=O)CC(N3CCc4ccccc43)C2=O)cc1 (stereo not given) yielded a z-score of 1.67. With CC(=O)N/C(=C/c1ccc(OS(=O)(=O)c2ccc(C)cc2)cc1)C(=O)NCCO the z-score was -0.101. COc1cc(-c2nnc(CSc3nc4ccccc4s3)o2)cc(OC)c1OC was tested, and the z-score was -3.36 (active). Work on CCN(CC)CCCN1C(=O)c2oc3ccccc3c(=O)c2C1c1cccnc1 (stereo not given) yielded a z-score of 0.402. For N#Cc1c(N)nc(SCc2ccccc2)c(C#N)c1-c1ccco1, the z-score was 11.4 (active). With COCCNCCOc1ccccc1-c1ccccc1 the z-score was 3.67 (active). For COC(=O)CSc1ncnc2c1cnn2Cc1ccccc1, the z-score was -0.981. O=C(Nc1ccc2oc(-c3ccncc3)nc2c1)c1ccccc1F gave a z-score of -0.225. Compound C/C(=N\NC(=O)CSc1nnc(C)s1)c1ccc(O)cc1 has a z-score of 0.00192. Work on CN1/C(=C/C2CC(=O)N(c3ccc([N+](=O)[O-])cc3)C2=O)C(C)(C)c2ccccc21 (stereo not given) yielded a z-score of -0.329. Work on Cc1cccc(Cn2c(C(C)O)nc3ccccc32)c1 (stereo not given) yielded a z-score of -0.101. Work on Cc1[nH]nc2c1C(c1ccccc1F)NC2=O (stereo not given) yielded a z-score of 2.74. Work on COc1ccc(-c2nc(NC(=O)c3ccc(OCC(=O)N4CCOCC4)c(OC)c3)sc2C)cc1 yielded a z-score of -0.218. With CNC(=O)C1CC(=O)N(c2ccc(C)cc2)C1 (stereo not given) the z-score was 0.338. COc1cc2[nH]c(=S)nc(NCC3CCCO3)c2cc1OC (stereo not given) showed a z-score of 0.919. For CCN(CC)CC(O)COCCC12CC3CC(CC(C3)C1)C2 (stereo not given), the z-score was 3.04 (active). Work on CCOc1ccc(NC(=O)CN2CCN(CC(=O)Nc3ccc(F)c(F)c3)CC2)cc1 yielded a z-score of -0.0841. N#CCSc1nnc(-c2ccccc2O)n1Cc1ccccc1 was tested, and the z-score was -0.264. CCOC(=O)C(Cc1ccccc1)NC(C)=O (stereo not given) gave a z-score of -0.16. Work on CC1Oc2ccccc2N(CC(=O)NCCc2ccccc2)C1=O (stereo not given) yielded a z-score of 2.08. CCOc1ccc(-c2nc(C#N)c(NCc3ccc4c(c3)OCO4)o2)cc1 showed a z-score of 0.406. With Cn1c(C(=O)NCCCN2CCOCC2)cc2c(=O)n(C)c3ccccc3c21 the z-score was 0.0335. For CCOCCCn1c(=N)c(C(N)=S)cc2c(=O)n3cccc(C)c3nc21, the z-score was 2. C=CCOc1ccc(/C(O)=C2\C(=O)C(=O)N(CCCOC)C2c2ccc(O)c(OC)c2)cc1 (stereo not given) showed a z-score of -0.44. CC(C)(C)N=C1NN=C(c2cc3ccccc3o2)CS1 showed a z-score of -0.336. C=CCSc1nnc(NC(=O)c2cccc(S(=O)(=O)N(C)c3ccccc3)c2)s1 gave a z-score of 0.542. With Cc1sc(NC(=O)c2ccc(Br)s2)c(C(N)=O)c1C the z-score was 0.0217. COc1ccccc1N(CC(=O)NCc1cccnc1)S(C)(=O)=O showed a z-score of 0.0794. With CCSc1nnc(NC(=O)CCc2ccccc2)s1 the z-score was -0.278. In the case of Cc1ccc2cc(S(=O)(=O)NCCCC(=O)O)ccc2c1, the z-score is reported as -0.0725. Compound FC(F)(F)COc1nc(OCC(F)(F)F)nc(N2CCN(c3ccccc3)CC2)n1 has a z-score of -0.193. CC(C)c1nc(=S)n(-c2ccccc2)[nH]1 was tested, and the z-score was 4.41 (active). Cc1c([N+](=O)[O-])cc(C(=O)Oc2ccc(Br)cc2C(=S)N2CCCCC2)cc1[N+](=O)[O-] was tested, and the z-score was 3.58 (active). In the case of Cc1cc(S(=O)(=O)NCC(=O)O)ccc1F, the z-score is reported as 0.254. With Fc1ccccc1CNC(=S)Nc1ccc(Cl)cc1 the z-score was 2.23. C/C(N)=C(/C#N)C(=O)CSc1nc2ccccc2c(=O)n1-c1ccc(C)c(Cl)c1 gave a z-score of -0.275. Work on COC(=O)c1cc(OC)c(OC)cc1NCC(=O)Nc1ccc(OC)c(OC)c1 yielded a z-score of -0.419. CC(=O)NC1(c2nnnn2CCOC(=O)Nc2ccc(Cl)cc2)CCCCC1 gave a z-score of 0.0804. COC(=O)c1ccc(NC(=O)C(=O)N2CCN(C(=S)NCCc3ccccc3)CC2)cc1 gave a z-score of -0.154. Compound Cc1ccc(-c2csc3ncnc(-n4nnc5ccccc54)c23)cc1C has a z-score of -0.0158. Cc1onc(-c2ccccc2Cl)c1C(=O)NC(=S)NCCc1ccccc1 was tested, and the z-score was 2.63. Work on CCOc1cc(C)c(S(=O)(=O)NC2CCCCC2)cc1C yielded a z-score of -0.571. For O=C(CC12CC3CC(CC(C3)C1)C2)N1CCCC1, the z-score was -0.327. With COc1ccnc(N2CCN(c3ccccc3)CC2)c1C#N the z-score was 0.0026. Compound CN(C)S(=O)(=O)N(CC(=O)Nc1cccc(F)c1)c1ccccc1 has a z-score of 0.587. In the case of Cc1cc2ncn(C(=O)c3c(-c4c(Cl)cccc4Cl)noc3C)c2cc1C, the z-score is reported as 0.106. For COC(=O)c1c(NC(=O)c2cccs2)sc2c1CCC(C)C2 (stereo not given), the z-score was -0.363. Work on O=C(COc1ccc([N+](=O)[O-])cc1)NCCC1=CCCCC1 yielded a z-score of -0.0621. Compound CSc1nc2ccccc2cc1/C=C(\C#N)c1cccc(Cl)c1 has a z-score of 0.938. COC(=O)c1cc(C(=O)OC)cc(N2C(=O)CC(Sc3nc(C)cc(C)n3)C2=O)c1 (stereo not given) gave a z-score of 0.178. With Cc1cc(Cl)ccc1N=C1N=C(N)c2ccccc21 the z-score was -1.75. CCC/C(O)=C1\C(=O)CCCC1=NCCCCCC(=O)O showed a z-score of 0.156. For C=C(C)CNC(=S)N/N=C(\C)c1ccc(Cl)s1, the z-score was 2.26. Compound CN1CCN(Cc2cccc(Oc3ccccc3)c2)CC1 has a z-score of 0.0807. For O=C(CSCc1ccc(F)cc1)Nc1ccccc1, the z-score was 0.0848. CCN1C(=O)/C(=C\c2ccc3c(c2)OCO3)C(C(=O)OC)=C1C was tested, and the z-score was -0.35. With COc1ccccc1OC1=NS(=O)(=O)c2ccccc21 the z-score was -0.276.
